Molecules are shown by their SMILES. Hit rate of the full screen: of about 360,000 compounds, about 230 (0.064%) were called active. Rule as the data show it: active = activity above about 50% (passing the limit was not always enough); inconclusive = no clear call, values can overlap the other calls. Many of the other results were omitted from the sample, so actives are more common in it than they were.

For the assay, the system named is DNA topoisomerase I (Yersinia pestis CO92). Put plainly: Yersinia pestis topoisomerase I inhibitors, primary screen, biochemical, cleavage product accumulation, plate reader, single point (AID 504884). Conditions: Y. pestis Topo-I cleavage product accumulation, at 10 µM, active compounds read high.
Regarding `COc1ccc(-n2c(Cc3cccn3C)nnc2SCC(=O)Nc2cc(C)cc(C)c2)cc1`, the activity is 18.8% (inactive).

For `Cc1cccn2cc(-c3cccc(S(=O)(=O)N4CCCCC4)c3)nc12`, the activity was 23.2% (inactive). Under `COc1ccc(/C(=N\O)c2nccc3cc(OC)c(OC)cc23)cc1OC` stands 6.19% (inactive); under `O=S(=O)(O)c1cc2onnc2c2ccccc12`, -2.58% (inactive); under `COc1cc(C(=O)OCCCN2CCOCC2)cc(OC)c1OC`, -0.169% (inactive). Regarding `Cc1c(CCO)c(=O)[nH]n1C(=O)c1c(F)cccc1F`, the activity was 11.7% (inactive). In the case of `Cc1nn(C)c(C)c1S(=O)(=O)N1CCC(CO)(Cc2ccc(Cl)cc2)CC1`, the activity was 4.97% (inactive). Consider `CCc1ccc(C(=O)OCC(=O)NCC(F)(F)F)cc1`, for which the activity is 7.38% (inactive).

With `CCN1CCN(c2cc3nc(C)n(Cc4ccccc4)c(=O)c3cc2NC(=O)c2ccccc2F)CC1`, the activity was 23.4% (inactive). For the molecule `CC(=O)Nc1ccc(Nc2ncnc3c2nnn3Cc2ccccc2Cl)cc1`, the activity was 2.24% (inactive). With `CCN(CC(=O)Nc1cc(Cl)ccc1C)C(=O)CN1C(=O)NC2(CCCC2)C1=O`, the activity was -11.4% (inactive). Turning to `NC(Cc1ccc(F)cc1)c1csc(Nc2nncc3ccccc23)n1` (stereo not drawn), the activity was -11.6% (inactive). The result for `CCc1ccccc1NC(=O)CCOc1ccccc1` reads 2.54% (inactive); that for `FC(F)(F)C1CCCN(c2nsc3ccccc23)C1` (stereo not drawn), 4.11% (inactive); that for `Cc1cc(Cl)c(S(=O)(=O)NCc2cccnc2)cc1OCC(N)=O`, -1.35% (inactive). `Cc1ccc(F)cc1S(=O)(=O)Nc1cccc(C(=O)N2CCCC(C(N)=O)C2)c1` (stereo not drawn): the activity is 0.477% (inactive). Consider `Cc1cccc(N2CCN(C(=O)COCc3cc(-c4ccc5c(c4)OCO5)on3)CC2)c1C`, for which the activity is 38.3% (inactive).

As for `COc1cc(C(=O)OCc2cc(=O)n3ccsc3n2)ccc1OC(C)C`, the activity was 1.94% (inactive). Turning to `CCC(CC)c1nnc(NS(=O)(=O)Cc2ccccc2)s1`, the activity is -2.39% (inactive). As for `O=C(NC(c1ccc(Cl)cc1)P(=O)(Oc1ccccc1)Oc1ccccc1)OCc1ccccc1` (stereo not drawn), the activity was -6.44% (inactive).

For `CC(=O)Nc1ccc(SC[C@H](Cc2ccccc2)N2CC[C@@H](C)CCC2=O)cc1`, the activity was 25.8% (inactive).

As to `O=C(CN1C(=O)COc2ccc(Cl)cc21)N1CCOCC1`, the activity is 2.5% (inactive).

For the molecule `CC1Cc2cc(/C(O)=C3\C(=O)C(=O)N(Cc4cccnc4)C3c3ccccc3F)ccc2O1` (stereo not drawn), the activity is 2.42% (inactive). Under `CS(=O)(=O)c1sc(C(=O)NC(=S)Nc2ccc(OC(F)(F)F)cc2)c2c1C=CCC2` stands 6.39% (inactive). In the case of `CCCn1c(SCC(=O)c2ccc3c(c2)OCCO3)nnc1C(C)C`, the activity is 9.18% (inactive). With `N#Cc1cccc(NC(=O)CCC2CCCC2)c1`, the activity was 0.569% (inactive). Under `CCc1nc2c(OCCC3CCCCC3)cccn2c1N(C)C(=O)c1ccco1` stands 31.3% (inactive); under `COc1ccc(C(CCN(Cc2ccc(OC)c(OC)c2)C(=O)CCl)c2ccccc2)cc1` (stereo not drawn), 12.3% (inactive); under `CCOc1ccc(S(=O)(=O)N2CCCCC2)cc1NC(=O)CN1CCCC1c1cccs1` (stereo not drawn), 9.92% (inactive). Regarding `Cc1ccc(S(=O)(=O)N2CCC(C(=O)NCCC3=CCCCC3)CC2)cc1C`, the activity is 51.1% (active). Take `CCOc1ccc(NC(=O)CN(C)C(=O)Cn2c(=O)cnc3ccccc32)cc1OCC`: the activity was 1.46% (inactive). With `CC1CCN(S(=O)(=O)c2ccc(NC(=O)C3CC(=O)N(c4ccccc4)C3)cc2)CC1` (stereo not drawn), the activity was 71.3% (active).

As to `Cc1nnc(SCC(=O)NC(=O)NC2CCCC2)n1N`, the activity was -5.78% (inactive). `COc1ccc(N(CC(=O)NC2CCCCC2)C(=O)CNC(=O)c2ccco2)c(OC)c1`: the activity was 18.1% (inactive). Under `CCCCNC(=O)c1ccccc1NC(=O)c1ccccc1N(C)S(C)(=O)=O` stands 8.01% (inactive); under `COc1ccccc1CNC(=O)CNC(=O)c1cn(-c2ccccc2OC)c(=O)c2ccccc12`, 2.16% (inactive).

Regarding `ClC1(Cl)CC1CSc1ncn[nH]1` (stereo not drawn), the activity was 4.63% (inactive). With `CCC1CCCCN1C(=O)CSc1nc2c(c(=O)n1C)SC(C)C2` (stereo not drawn), the activity was 16.8% (inactive).

For the origin of these results see PubChem BioAssay AID504884 (Broad Institute, 2011).
